Screens: PubChem, University of Kansas High Throughput Screening Laboratory
Most compounds without a hit are left out; they make up all but 3.5% or so of the library.
Pf apPOL block = Pf-apPOL DNA polymerase inhibition | AID 1794808 | inhibition, % at 10 µM | 210,000 compounds, 0.25% hits | Recombinant Pf-apPOL, molecular beacon fluorescence, 1.5 h
mHTT-CaM PPI inh = mHTT-calmodulin interaction abrogation; P42858; AlphaScreen His-mHTT/GST-CaM binding, luminescence; inhibition, % at 15 µM; 190,000 compounds, 3.6% hits;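 also: 0% = both proteins with DMSO and 100% = one protein alone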
An asterisk follows results filed as active; x = not tested or not shown; ! = not confirmed by another sample. Rule as the data show it: active = inhibition above about 50%; inactive = the rest.

SMILES	Pf apPOL block	mHTT-CaM PPI inh
COc1ccc(C2CC(=O)Oc3c(C(CCN4CCOCC4)c4ccc5c(c4)OCO5)c(OC)cc(OC)c32)cc1 (centres undefined)	-6	79*
CC(=O)NC(c1cccs1)c1ccc2cccnc2c1O (centres undefined)	2	100*
CCNc1cc(N2CCCC(CCC(=O)Nc3ccccc3C)C2)ncn1 (centres undefined)	-5	4
COC(=O)Nc1ccc(S(=O)(=O)N2CCC(C(=O)Nc3cccc(OC)c3)CC2)cc1	-3	11
CCOc1ccc(CNC(=O)CCSCc2cccc(Cl)c2)cc1OC	-11	19
CC1CN(C=C(C#N)S(=O)(=O)Cc2ccc(Cl)cc2)CC(C)O1 (centres undefined)	-5	x
CC(C)c1c(C2CCN(C(=O)c3ccc(F)cc3Cl)CC2)noc1N	-6	-3
CN(C1CCCCC1)S(=O)(=O)c1ccc(C(=O)Nc2nc3c(s2)Cc2ccccc2-3)cc1	0	22
OCCn1cc(Br)cn1	x	-2
CCN(CC)S(=O)(=O)c1ccc2[nH]cc(C(=O)NCc3ccc(F)cc3)c(=O)c2c1	-7	4
COc1cc(OC)cc(C(=O)Nc2cc(F)c3[nH]c(=O)ccc3c2)c1	-1	2
CCCCC[C@H](C)N1C[C@H](COCc2ccccc2)Oc2cc(N3CCC[C@H]3CO)ccc2S1(=O)=O	-11	36
O=C(c1nn2c(C(F)(F)F)cc(-c3ccc(Cl)cc3)nc2c1Cl)N1CCCC1	-65	-2
Oc1cccc(CN2CCN(C/C=C/c3ccccc3)CC2)c1	-5	2
COc1ccccc1C1CC(c2ccccc2)Nc2nc(N)nn21 (centres undefined)	-1	-8
O=C(O)c1cc(-n2cccc2)ccc1Cl	18	72*
OC(COc1ccc(C23CC4CC(CC(C4)C2)C3)cc1)C[N+]1(Cc2ccccc2)CCOCC1 (centres undefined)	-61	100*
Cc1cc(C)c(S(=O)(=O)N2CCC(c3noc(-c4ccccc4)n3)CC2)c(C)c1	-2	100*
CC(=O)N(C1=C(N2CCOCC2)C(=O)c2ccccc2C1=O)c1ccc(C(=O)O)cc1	-12	18
O=C1NC(c2ccc3c(c2)OCO3)Nc2sc3c(c21)CCCC3 (centres undefined)	-8	1
N=C1S/C(=C\c2ccco2)C(=O)N1c1nonc1N	1	93*
COc1ccc(S(=O)(=O)CC(=O)Nc2nnc(-c3cc(C)oc3C)o2)cc1	7	57*
CCc1c(C)c(C#N)c2nc3ccccc3n2c1NCCO	73*	-3
COc1cccc(C2C=C(c3cccc(Br)c3)Nc3ncnn32)c1 (centres undefined)	-6	59*
O=C(O)c1ccnc(-c2cc(C(=O)O)ccn2)c1	-23	x
SMILES	Pf apPOL block	mHTT-CaM PPI inh
CCCC1c2ccc(C)n2CCN1C(=O)Nc1ccc(C)c(F)c1 (centres undefined)	4	10
CCN(CC)Cc1c(O)ccc2c1OC(=Cc1ccccc1C)C2=O	0	10
CCOc1cc(/C=C2/SC(=Nc3ccccc3)NC2=O)ccc1O	-14	45
O=C(OC1Cc2c(O)cc(O)cc2OC1c1cc(O)c(O)c(O)c1)c1cc(O)c(O)c(O)c1 (centres undefined)	54*	x
O=C(Nc1cccc(N2CCCN(Cc3cccc(F)c3)C2=O)c1)C1CCCC1	-2	2
O=C(CCc1ccccc1)N1CCCC(COc2ccc(C(=O)N3CCOCC3)cc2)C1 (centres undefined)	-2	14
CCC(C)(C)C1CCc2c(sc(N)c2C#N)C1 (centres undefined)	97*	x
CC1=NN(c2ccc(C(=O)O)cc2)C(=O)/C1=C/c1ccc(N(C)C)cc1	-4	4
COc1ccc(N2CC(c3nnc(NC(=O)Cc4ccc(Cl)cc4)o3)CC2=O)cc1 (centres undefined)	-1	5
O=C(Nc1ccccc1NC(=O)C1(c2cccs2)CCCC1)c1cccs1	-5	-6
COc1ccc(C2=CC(c3cc(OC)c(OC)c(OC)c3)n3ncnc3N2)cc1 (centres undefined)	-2	11
O=C(NCCc1ccco1)C1CCN(Cc2cc3ccccc3n2Cc2ccccc2)CC1	1	58*
CCC1=NN(C(=O)c2ccncc2)C(O)(c2ccc(Br)cc2)C1 (centres undefined)	-2	42
CC(C)c1noc(-c2cccnc2N2CCCN(Cc3ccccc3Cl)CC2)n1	2	61*
COc1ccc2c(c1)OC(=Cc1ccc(C(C)C)cc1)C2=O	-7	-6
Cc1c(C)n(CC(O)CNC2CCCCC2)c2ccccc12 (centres undefined)	0	3
Cc1ccc(S(=O)(=O)N2CCCC(C)(C(=O)NCc3ccc(F)cc3)C2)cc1 (centres undefined)	0	-2
Cc1c(Cl)c([N+](=O)[O-])nn1CCCC(=O)N(Cc1ccccc1)Cc1ccccc1	-6	84*
Cn1cnnc1Sc1ccc([N+](=O)[O-])c2ncccc12	5	2
Cc1ccc(S(=O)(=O)CCC(=O)Nc2ncc(Br)s2)cc1	0	69*
Oc1ccc(Cl)cc1Sc1cc(Cl)ccc1O	x	98*
